In PubChem BioAssay (NCATS):
Results filed as inconclusive are left out. Active and inactive are the calls of the source. The call rests on the fitted dose curve; in most records, active means well fitted curve in the direction sought with a large enough effect; inconclusive means small, poorly fitted or top-dose-only effect, or another doubt; inactive means no such curve, though single readings can be large; an effect the other way counts as inactive or inconclusive.

Tests used:
TAB113 = assay: qHTS profiling for inhibitors of Plasmodium falciparum proliferation (AID 504749);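 further: 0% = DMSO vehicle and full inhibition = artemisinin control; nearly all actives have a fitted effect of over 60% in size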; details: P. falciparum in erythrocytes, SYBR Green DNA, 72 h; series mostly up to 28.7 µM
Method in brief: (§1)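 Three-day growth assay of blood-stage parasites in erythrocytes (0.3% parasitemia, 2.5% hematocrit) at 37 C, 5% CO2, quantified by SYBR Green DNA staining after overnight detergent lysis.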

TAB165 = assay: as above; details: P. falciparum in erythrocytes, SYBR Green DNA, 72 h; series mostly up to 28.7 µM
Method in brief: as §1

W2 = assay: as above; details: P. falciparum in erythrocytes, SYBR Green DNA, 72 h; series mostly up to 28.7 µM
Method in brief: as §1

CRL-7250 = normal cell line; assay: Cytotoxic Profiling of Annotated Libraries Using Quantitative High-Throughput Screening (AID 1296008); details: Five cell lines viability, CellTiter-Glo ATP luminescence, 48-72 h; max response: hits give low values; further: nearly all actives have a fitted effect of over 60% in size; on max response: on the % scale 0 is the no-effect control and ±100 the full control effect
Method in brief: (§2)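 Cytotoxicity was measured as CellTiter-Glo ATP luminescence, read after 10 min at room temperature. Compound treatment of the cells lasted 48 or 72 hr at 37 degrees Celsius in a qHTS format.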

HEK293 = assay: as above; details: Five cell lines viability, CellTiter-Glo ATP luminescence, 48-72 h; max response: hits give low values
Method in brief: as §2

HaCat [1] = assay: as above; details: Five cell lines viability, CellTiter-Glo ATP luminescence, 48-72 h; max response: hits give low values
Method in brief: as §2

KB-3-1 = assay: as above; details: Five cell lines viability, CellTiter-Glo ATP luminescence, 48-72 h; max response: hits give low values
Method in brief: as §2

NIH3T3 [2] = assay: as above; details: Five cell lines viability, CellTiter-Glo ATP luminescence, 48-72 h; max response: hits give low values
Method in brief: as §2

HACAT [3] = assay: qHTS assay to identify novel small-molecules to repurpose for Merkel cell carcinoma treatment (AID 1296009); details: MCC and control cell lines, CellTiter-Glo viability, 72 h; at 44.8 µM (top of the series) unless noted; further: nearly all actives have a fitted effect of over 60% in size
Method in brief: (§3)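 After compound transfer in DMSO, plates were kept 72 hr at 37 degree celsius. Luminescent ATP signal from CellTiter-Glo served as viability measure, normalized against DMSO and no-cell controls.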

HEK293T = assay: as above; details: MCC and control cell lines, CellTiter-Glo viability, 72 h; at 44.8 µM (top of the series) unless noted
Method in brief: as §3

MCC-13 = assay: as above; details: MCC and control cell lines, CellTiter-Glo viability, 72 h; series mostly up to 46 µM
Method in brief: as §3

MCC-26 = assay: as above; details: MCC and control cell lines, CellTiter-Glo viability, 72 h; series mostly up to 46 µM
Method in brief: as §3

MKL-1 = assay: as above; details: MCC and control cell lines, CellTiter-Glo viability, 72 h; series mostly up to 46 µM
Method in brief: as §3

MKL-2 = assay: as above; details: MCC and control cell lines, CellTiter-Glo viability, 72 h; series mostly up to 46 µM
Method in brief: as §3

WaGa = assay: as above; details: MCC and control cell lines, CellTiter-Glo viability, 72 h; series mostly up to 46 µM
Method in brief: as §3

C33A = assay: Primary qHTS to identify gynecologic anti-cancer compounds using libraries of approved drugs and bioactive compounds (AID 1345084); details: Gynecologic cancer cell panel viability, ATPlite luminescence, 48 h; series mostly up to 57.5 µM; further: on the % scale 0 is the no-effect control and ±100 the full control effect; nearly all actives have a fitted effect of over 55% in size
Method in brief: (§4)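 48 h compound exposure at 37 C, 5% CO2; five-point qHTS. ATPlite luminescence readout of cell ATP.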

CAOV3 = assay: as above; details: Gynecologic cancer cell panel viability, ATPlite luminescence, 48 h; series mostly up to 57.5 µM
Method in brief: as §4

CASKI = assay: as above; details: Gynecologic cancer cell panel viability, ATPlite luminescence, 48 h; series mostly up to 57.5 µM
Method in brief: as §4

UISO = assay: qHTS assay to identify novel small-molecules to repurpose for Merkel cell carcinoma treatment (AID 1296009); details: MCC and control cell lines, CellTiter-Glo viability, 72 h; series mostly up to 46 µM; further: nearly all actives have a fitted effect of over 60% in size
Method in brief: as §3

NIH3T3 [4] = assay: as above; details: MCC and control cell lines, CellTiter-Glo viability, 72 h; at 44.8 µM (top of the series) unless noted
Method in brief: as §3

N[C@H](Cc1c[nH]c2ccccc12)C(=O)O
inactive: Potency (TAB113) | Potency (TAB165) | Potency (W2) | max response (CRL-7250) -25% | outcome (HEK293) | outcome (HaCat [1]) | max response (KB-3-1) 5.87% | max response (NIH3T3 [2]) 3.07% | outcome (HACAT [3]) | outcome (HEK293T) | Potency (MCC-13) | Potency (MCC-26) | Potency (MKL-1) | Potency (MKL-2) | Potency (WaGa) | Potency (C33A) | Potency (CAOV3) | Potency (CASKI)

Cc1cc(O)c(C(C)C)cc1Cl
inactive: Potency (TAB113) | max response (CRL-7250) -3.05% | outcome (HEK293) | outcome (HaCat [1]) | max response (KB-3-1) 1.71% | max response (NIH3T3 [2]) 2.6% | outcome (HACAT [3]) | outcome (HEK293T) | Potency (MCC-13) | Potency (MCC-26) | Potency (MKL-1) | Potency (MKL-2) | Potency (UISO) | Potency (WaGa) | Potency (C33A) | Potency (CAOV3) | Potency (CASKI)

O=C1c2ccccc2C(=O)C1c1ccccc1
inactive: Potency (TAB113) | Potency (TAB165) | Potency (W2) | max response (CRL-7250) -3.39% | outcome (HEK293) | outcome (HaCat [1]) | max response (KB-3-1) -18.6% | outcome (NIH3T3 [2]) | outcome (HACAT [3]) | outcome (HEK293T) | Potency (MCC-13) | Potency (MCC-26) | Potency (MKL-1) | Potency (MKL-2) | outcome (NIH3T3 [4]) | Potency (UISO) | Potency (WaGa) | Potency (C33A) | Potency (CAOV3) | Potency (CASKI)

COC(=O)[C@@H]1CC2=CC(=O)CC[C@]2(C)[C@@]23O[C@@H]2C[C@@]2(C)[C@@H](CC[C@@]24CCC(=O)O4)[C@H]13
inactive: Potency (TAB113) | Potency (TAB165) | Potency (W2) | max response (CRL-7250) -2.8% | max response (HEK293) 3.69% | outcome (HaCat [1]) | max response (KB-3-1) -7.46% | outcome (NIH3T3 [2]) | outcome (HACAT [3]) | Potency (MCC-13) | Potency (MCC-26) | Potency (MKL-1) | Potency (MKL-2) | outcome (NIH3T3 [4]) | Potency (UISO) | Potency (WaGa) | Potency (C33A) | Potency (CAOV3) | Potency (CASKI)

CC(C)COC(=O)c1ccc(N)cc1
inactive: Potency (TAB113) | Potency (TAB165) | Potency (W2) | max response (CRL-7250) 2.7% | max response (HEK293) -1.38% | outcome (HaCat [1]) | max response (KB-3-1) 12.1% | max response (NIH3T3 [2]) 3.91% | outcome (HACAT [3]) | Potency (MCC-13) | Potency (MCC-26) | Potency (MKL-1) | Potency (MKL-2) | Potency (UISO) | Potency (WaGa) | Potency (C33A) | Potency (CAOV3) | Potency (CASKI)
